About 2,100 (3.2%) of roughly 65,000 compounds showed an effect of 50% or more. The median lay at about -52%. The list comes from a sample in which strong results are over-represented; it also holds similar structures and randomly drawn compounds.
The compounds below were run on Plasmodium falciparum (assay: Screen against P. falciparum Asexual Blood Stage (ABS), at 5uM). Conditions: tested at 5 uM.
Assay type: functional, Dd2
For CN(C)CC(=O)N1C[C@H]2CCC[C@@]2(COc2ccccn2)C1, the INHIBITION was 84.9%. CCC(NCc1ccccc1Cl)c1ccccc1OCC(=O)NC (centres undefined) showed an INHIBITION of 74.7%. Work on NC1(c2nc(C(F)(F)F)cc(=O)[nH]2)CCCCC1 yielded an INHIBITION of 4.74%. In the case of CC(C)N1CCCCC1c1cncc(Cl)n1 (centres undefined), the INHIBITION is reported as -50.5%. Cc1ccc2c(n1)N(C)CCN(Cc1cnn(C)c1)C2 showed an INHIBITION of -35.9%. With Cc1nc[nH]c1CN(C)CC1CCCN(CCc2ccc(Cl)cc2)C1 (centres undefined) the INHIBITION was 82.9%. Work on OCCCN(CCc1cccc(F)c1)C1CC1 yielded an INHIBITION of -63.8%. Work on Cc1noc(C)c1CN1CC[C@@H]2O[C@@H](COCC(C)C)CC[C@@H]21 yielded an INHIBITION of -49.5%. Compound Cc1noc(C)c1CN1C[C@H]2CNC[C@H]2C1 has an INHIBITION of 9.33%. In the case of COc1ccc(CN2C[C@H]3CCC[C@@H](CN(C)C)[C@H]3C2)cn1, the INHIBITION is reported as 50%. Work on COc1cccc(CC(C)NC(=O)NC(C)C)c1 (centres undefined) yielded an INHIBITION of -64.2%. Cc1noc(C)c1CN1CC[C@H]2O[C@@H](C(=O)N3CCCC3)CC[C@H]21 showed an INHIBITION of -58.1%. In the case of O=C(c1cccc(-n2cnnn2)c1)N1CCC2(CC1)OCCO2, the INHIBITION is reported as -24.5%. CN(CCO)Cc1cc(Cl)ccc1OCC(O)CN1CCCCCC1 (centres undefined) showed an INHIBITION of 81.5%. CCN1C[C@@H]2CN(c3cc(OC)ncn3)CCC[C@]2(C(=O)O)C1 was tested, and the INHIBITION was -22%. In the case of O[C@]12CCNC[C@H]1CN(c1nccc3ccccc13)CC2, the INHIBITION is reported as -5.03%. For CN(C)C1Cc2ccccc2N(S(=O)(=O)c2cccc(C#N)c2)C1 (centres undefined), the INHIBITION was 76.6%. With CN(Cc1ccsc1)c1nc(-c2ccccn2)nc2c1CCNCC2 the INHIBITION was 79.7%. O=C1CC2(CCNCC2)C(=O)N1c1cccc(F)c1 was tested, and the INHIBITION was -155%. Cc1cc(C)c2c(NCCC34CCCN3CCC4)ncnc2n1 was tested, and the INHIBITION was -48.6%. Compound c1cc(CN2C[C@@H]3COC[C@]3(COCC3CC3)C2)ccn1 has an INHIBITION of -11.9%. Fc1cccc(C(NCc2ncc[nH]2)c2ccccn2)c1 (centres undefined) was tested, and the INHIBITION was 91.8%. Compound Fc1ccc(CN2CCO[C@H]3[C@H](Oc4ccccn4)CC[C@@H]32)cc1 has an INHIBITION of -29%. In the case of COc1cccc(OCC(=O)N2CCCSCC2CN2CCOCC2)c1 (centres undefined), the INHIBITION is reported as -105%. For Oc1ccc(N2CCN(Cc3ccc(F)cc3Br)CC2)cc1, the INHIBITION was -85.8%. CN1C(=O)C2(CCN(Cc3cccnc3)CC2)c2cccc(F)c21 showed an INHIBITION of -61.4%. CC(=O)NC[C@H]1C[C@@H]2CCN1C[C@@H]2c1cc(-c2cccs2)nn1C gave an INHIBITION of -50.5%. CN(C)CCN(Cc1cccnc1)C(=O)c1ccn(-c2ccccc2)n1 showed an INHIBITION of 87.4%. Cc1nc(O)cc(CN2CC=C(c3cnn(-c4ccccc4)c3)CC2)n1 showed an INHIBITION of -90.2%. Work on COC(=O)N1CC2(CCNCC2)c2cc(Cl)ccc21 yielded an INHIBITION of 13.1%. Compound CCC(CC)NCC(C)Oc1cccnc1 (centres undefined) has an INHIBITION of -116%. Fc1ccccc1-c1cccc(C2CCCN(C3CCOCC3)C2)n1 (centres undefined) showed an INHIBITION of 82.3%. Work on COc1cccc(CNC(C)C)c1OCc1ccc(C)cc1 yielded an INHIBITION of 73.7%. Compound O=C1CSC(c2ccc3c(c2)OCO3)c2cn[nH]c2N1 (centres undefined) has an INHIBITION of -10.6%. CCS(=O)(=O)NC[C@]12COC[C@H]1CN(Cc1ccccn1)C2 showed an INHIBITION of -30.3%. Compound c1cc(CN2CC[C@@H]3CN(c4cnccn4)C[C@@H]3C2)ccn1 has an INHIBITION of -72.2%. c1cncc(CN2CCC3(CCCN(c4nncs4)C3)C2)c1 (centres undefined) gave an INHIBITION of -82.9%. c1ccc(COC[C@H]2CC[C@H]3[C@H](CCN3Cc3ccco3)O2)nc1 showed an INHIBITION of -63.4%. COc1cc(CNC(C)Cn2ccnc2)cc2c1OCCO2 (centres undefined) gave an INHIBITION of -34%. With CC(=O)Nc1ccc(-c2ccccc2CCN)cc1 the INHIBITION was -115%. Compound Fc1ccc2[nH]c3c(c2c1)CCN1C(c2ccccn2)N2CCC31CC2 (centres undefined) has an INHIBITION of 81.2%. Work on CN1CCCC(c2cccc(Cc3ccccc3Cl)n2)C1 (centres undefined) yielded an INHIBITION of 70.3%. With Cc1noc(C)c1CN1CC[C@H]2C[C@H](c3ccncn3)O[C@@H]2C1 the INHIBITION was -66.9%. With COc1ccc2c(c1)c(C(=O)Nc1nnn[nH]1)cn2C(C)C the INHIBITION was -11.6%. For Cc1cccc(S(=O)(=O)NCC(C)N2CCN(C)CC2)c1Cl (centres undefined), the INHIBITION was 81.5%. Cn1cc(C2=CCN(CCC(=O)NCc3ccc(Cl)cc3)CC2)cn1 showed an INHIBITION of 5%. With Cc1cccc(CN2CCCC(O)(CNCc3ncccc3C)C2=O)c1 (centres undefined) the INHIBITION was 82.1%. Cc1nccn1CCN(C)c1nc(-c2ccc(Cl)cc2)nc2c1CNC2 showed an INHIBITION of 70.5%. Compound CCCN1C(=O)CC2(CCCNC2)C1=O (centres undefined) has an INHIBITION of -90.5%. Cc1cccc(N2CCN(C(=O)CCc3c(C)noc3Cl)CC2)c1 was tested, and the INHIBITION was 86.3%. COCCN(CC1CC1)c1nc(CCN)nc2sc(C)c(C)c12 showed an INHIBITION of 77.5%. CN(C)C(=O)COC[C@@]12CCC[C@@H]1CNC2 gave an INHIBITION of -23.4%. Work on Cc1cc(CNC2(c3ccccc3)CCCCC2)on1 yielded an INHIBITION of 9.53%. In the case of COc1ccccc1CC(=O)N1CCN(Cc2ccco2)C[C@@H]1C, the INHIBITION is reported as -101%. CNS(=O)(=O)c1cccc(C(C)NCc2ccccc2OC)c1 (centres undefined) was tested, and the INHIBITION was 86.6%. CC(C)C1CN(c2cccc(C#N)n2)CCCN1Cc1ccc(F)cc1 (centres undefined) showed an INHIBITION of 91.3%. With CC(C)(C)C(=O)N1C[C@H](c2ccsc2)[C@H]2CN(C3CCCCC3)CC[C@H]21 the INHIBITION was 77.3%. For COCC(=O)NC[C@H]1C[C@@H]2CCN1C[C@@H]2CN(C)c1ccccc1, the INHIBITION was -64.8%. With O=C(N1CCCO1)[C@@]12CCO[C@@H]1CCN(Cc1cccnc1)C2 the INHIBITION was -54.2%. Compound c1ccc(CCN2C[C@@H]3OCCN(c4ncccn4)[C@@H]3C2)cc1 has an INHIBITION of -64.6%. O=C1NC[C@H]2CN(Cc3nccs3)CCN12 was tested, and the INHIBITION was -41.7%. Cc1noc(CN2CC=C(c3cnn(C4CCS(=O)(=O)C4)c3)CC2)n1 (centres undefined) showed an INHIBITION of -15.1%. Work on CCc1cc(CN(C)C(=O)CN2CC(c3ccccc3)CC2=O)on1 (centres undefined) yielded an INHIBITION of -13.6%. COc1cc(C2(C(=O)NCCn3ccnc3)CCCC2)ccc1C gave an INHIBITION of 50%. For CC(O)CN1CCC(CNCc2ccc(OC(F)(F)F)cc2)CC1 (centres undefined), the INHIBITION was 86.9%. CN1CCN(Cc2ccco2)Cc2cccnc21 was tested, and the INHIBITION was -15.8%. c1cnc(N2CCOCC3(CN(Cc4cc[nH]n4)CCO3)C2)nc1 (centres undefined) gave an INHIBITION of -54.7%. Compound O=C1N(Cc2ccncc2)CCC12CCCNC2 (centres undefined) has an INHIBITION of -59.6%. In the case of CN(CC1CCN(CCO)CC1)CC(O)c1ccc(F)c(F)c1 (centres undefined), the INHIBITION is reported as 76.5%. c1cnc(N2CCOCC3(CNCCO3)C2)nc1 (centres undefined) showed an INHIBITION of -4.23%. In the case of CCOCCN1CCO[C@H]2[C@H](OCc3ccccn3)CC[C@@H]21, the INHIBITION is reported as -65.4%. Compound COCCN1C[C@H]2[C@@H](C1)N(C(=O)COc1ccccc1)CC[C@H]2OC has an INHIBITION of -98.8%. Work on CC(=O)N1CCN([C@@H]2CN(C(=O)Cc3ccccc3C)C[C@H]2O)CC1 yielded an INHIBITION of -146%. With Cc1cc(CN2C[C@@H]3CN(C(=O)c4ccsc4)CCO[C@@H]3C2)no1 the INHIBITION was -12.1%. In the case of CC(C)N1CCO[C@H]2CN(C(=O)c3ccncc3F)C[C@H]21, the INHIBITION is reported as -88.4%. In the case of CC(Nc1nc(-c2ccccc2)nc2c1CCNCC2)c1cccnc1 (centres undefined), the INHIBITION is reported as 90.9%. Work on Cc1noc(C)c1CN1CCOC2(CCCN(c3nccs3)C2)C1 (centres undefined) yielded an INHIBITION of -36.8%. With CC(Cn1cncn1)NCc1ccc2nonc2c1 (centres undefined) the INHIBITION was -92.4%. In the case of CN(C)C(=O)[C@H]1CC[C@@H]2[C@@H](CCN2Cc2ccccn2)O1, the INHIBITION is reported as -43.5%. Compound CN(C)c1cc(C2CCCNC2)ccn1 (centres undefined) has an INHIBITION of -11.8%. With CCNC(=O)C(C)NC(=O)c1cnc(-c2ccc(C)cc2C)s1 (centres undefined) the INHIBITION was 71.5%. CCCN1CCN(C(=O)Cc2nc(-c3ccco3)oc2C)CC1 showed an INHIBITION of -36.9%. Compound COCCN1CCO[C@@H]2CN(Cc3ccccn3)C[C@@H]2C1 has an INHIBITION of -86.9%. Work on COc1ccccc1CNCc1nn(-c2ccccc2)c2c1CCC2 yielded an INHIBITION of 81.6%. Compound CC1CCCCN1C(=O)c1coc(COc2cccc3cnccc23)n1 (centres undefined) has an INHIBITION of 86.5%. Compound CC(Cn1cccn1)NCc1ccc(Cl)s1 (centres undefined) has an INHIBITION of -30.2%. Work on NCC1CCCN(c2nc(-c3ccccc3)nc3c2CCNCC3)C1 (centres undefined) yielded an INHIBITION of 85.9%. In the case of COCCN1CCC12CCN(C(=O)Cc1cccs1)C2 (centres undefined), the INHIBITION is reported as -9.04%. In the case of CCC(O)CN1CCN(C(=O)Cc2cc(Cl)ccc2OC)CC1 (centres undefined), the INHIBITION is reported as -17.7%. CN1C(=O)CC2(CCNCC2)c2ccccc21 gave an INHIBITION of 2.59%. CC(C)(C)n1ncc2c1NC(=O)CSC2c1ccc2c(c1)OCCO2 (centres undefined) was tested, and the INHIBITION was -24.5%. O=C1[C@H]2CN(CC3CC3)C[C@H]2CN1c1ccsc1 was tested, and the INHIBITION was -60.4%. With CC(C)c1cc(N2CCC3(CCN(C)C3)C2)ncn1 (centres undefined) the INHIBITION was -27.6%. Compound Cc1cn2c(n1)C(CNCc1ccc(C)s1)CCC2 (centres undefined) has an INHIBITION of 91.1%. COc1cccc(CN2CCN3C(=O)NC[C@H]3C2)n1 gave an INHIBITION of -90.1%. Work on CS(=O)(=O)NCc1cncc2c1CCN(CC1CCOC1)C2 (centres undefined) yielded an INHIBITION of -80.3%. In the case of O=C(c1ccc(Cl)cc1-n1cnnn1)N1CCC2(CC1)OCCO2, the INHIBITION is reported as -52.7%. For COc1ccc(CC(C)Nc2cccc(F)c2)cc1 (centres undefined), the INHIBITION was -65.5%. Clc1ccccc1C1(c2ccnc(CC3CC3)n2)CCNCC1 gave an INHIBITION of 87.8%. CC(C)c1cc(N2CCC3(CC2)CN(C)CCN3C)ncn1 showed an INHIBITION of -11.3%. In the case of Cc1ccc(F)cc1CC(=O)N(CCN1CCOCC1)Cc1ccco1, the INHIBITION is reported as -12.9%. For Cc1cccc(C)c1Nc1noc2c1CN(C(=O)c1ccn(C)n1)CC2, the INHIBITION was 86.6%. Work on Cc1nc(CC(=O)N2CCN(Cc3ccc(C#N)cc3)CC2)cs1 yielded an INHIBITION of -11.175%. With CCc1[nH]c2c(CNc3cc(C)nc(NC)n3)cc(C)cc2c1C the INHIBITION was 85.1%.

— ChEMBL document CHEMBL4513216, “Probing the Open Global Health Chemical Diversity Library for Multistage-Active Starting Points for Next-Generation Antimalarials” (ACS Infect Dis, 2020)
